We go through 11 compounds from ChEMBL document CHEMBL3988442, “University of Dundee, Small-Polar-MMV Screening Library” (2021).

For some of these results: Potency and affinity values are given separately.

Holding throughout (parameters): scale not given: direction of the effect not stated beside the values
The target of assay [1] is Protein translocase subunit SecA (Escherichia coli (strain K12)) (UniProt P10408). Description: Assay to Identify E. coli SecA ATPase Inhibitors. The assay is classed as functional. To be noted: 30 µM.
The target in assay [2] is T1, Ubiquitin-activating enzyme e1, putative (Leishmania donovani (strain BPK282A1)) (UniProt E9BSI1).
T1 sequence (whole entry): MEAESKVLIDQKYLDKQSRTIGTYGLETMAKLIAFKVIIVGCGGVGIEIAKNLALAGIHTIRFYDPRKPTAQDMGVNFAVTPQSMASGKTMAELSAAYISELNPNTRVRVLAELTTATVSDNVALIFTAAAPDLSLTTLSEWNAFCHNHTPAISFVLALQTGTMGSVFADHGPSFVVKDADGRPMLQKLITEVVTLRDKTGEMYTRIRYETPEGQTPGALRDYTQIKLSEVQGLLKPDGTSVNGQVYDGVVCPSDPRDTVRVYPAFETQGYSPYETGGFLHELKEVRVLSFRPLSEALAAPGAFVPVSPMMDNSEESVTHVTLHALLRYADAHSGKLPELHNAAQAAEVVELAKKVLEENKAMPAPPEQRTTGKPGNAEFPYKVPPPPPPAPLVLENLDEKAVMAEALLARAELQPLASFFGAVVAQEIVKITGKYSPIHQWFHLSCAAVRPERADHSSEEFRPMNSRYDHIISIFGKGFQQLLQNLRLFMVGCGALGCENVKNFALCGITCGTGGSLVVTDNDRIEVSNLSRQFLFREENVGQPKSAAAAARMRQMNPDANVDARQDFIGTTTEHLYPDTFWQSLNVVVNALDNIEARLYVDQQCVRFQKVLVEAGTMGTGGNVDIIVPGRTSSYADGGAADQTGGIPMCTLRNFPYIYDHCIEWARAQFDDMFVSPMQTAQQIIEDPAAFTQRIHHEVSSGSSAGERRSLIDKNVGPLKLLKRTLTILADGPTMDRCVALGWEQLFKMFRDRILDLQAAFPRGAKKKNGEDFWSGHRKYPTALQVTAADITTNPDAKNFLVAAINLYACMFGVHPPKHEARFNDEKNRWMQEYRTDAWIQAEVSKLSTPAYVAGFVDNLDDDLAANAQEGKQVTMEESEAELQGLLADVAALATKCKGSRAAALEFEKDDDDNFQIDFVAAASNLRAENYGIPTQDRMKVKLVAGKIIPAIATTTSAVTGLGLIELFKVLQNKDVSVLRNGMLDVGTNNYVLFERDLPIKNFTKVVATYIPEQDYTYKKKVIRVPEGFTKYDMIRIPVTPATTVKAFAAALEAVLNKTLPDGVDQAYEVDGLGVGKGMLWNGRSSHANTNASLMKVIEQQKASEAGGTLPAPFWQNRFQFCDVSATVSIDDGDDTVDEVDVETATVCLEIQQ
The assay can be described thus: Leishmania donovani Ubiquitin Activating Enzyme (LdE1). The assay is classed as functional. The following applies: 30 µM.

For assay [3], the target named is AMP-activated protein kinase, AMPK (Homo sapiens) (UniProt P54646+O43741+P54619+Q9UGJ0+Q9Y478+Q13131+Q9UGI9). The assay can be described thus: AMP-dependent Kinase enzyme assay. An in vitro enzyme assay that detects ADP turnover that is directly proportional to AMPK activity. This uses naive AMPK that is activated during the assay with MK-8722. The assay is classed as functional. To be noted: 30 µM.

In assay [4] the target is Sialic acid-binding Ig-like lectin 9 (Homo sapiens) (UniProt Q9Y336). Description: Hs-Siglec9 ALPHAscreen SOP 20170721. To be noted: 10 µM.
In assay [5] the test system is Trypanosoma cruzi. Description: Trypanosoma cruzi phosphomannomutase and mannose-1-phosphate guanylyltransferase assay. The following applies: 10 µM. In kind it is functional.
Assay [6] has as its target T2, Arginase-2, mitochondrial (Homo sapiens) (UniProt P78540).
T2 sequence (whole entry): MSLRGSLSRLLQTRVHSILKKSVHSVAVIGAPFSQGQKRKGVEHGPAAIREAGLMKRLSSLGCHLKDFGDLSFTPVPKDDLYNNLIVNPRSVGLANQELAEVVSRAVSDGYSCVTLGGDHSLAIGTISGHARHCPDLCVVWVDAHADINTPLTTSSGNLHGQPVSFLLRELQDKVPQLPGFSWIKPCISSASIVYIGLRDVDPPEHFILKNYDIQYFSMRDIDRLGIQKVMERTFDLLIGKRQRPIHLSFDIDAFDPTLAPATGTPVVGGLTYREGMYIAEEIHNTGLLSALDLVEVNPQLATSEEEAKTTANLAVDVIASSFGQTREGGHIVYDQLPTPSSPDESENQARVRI
The assay can be described thus: in vitro enzyme assay to detect the production of urea directly proportional to the activity of Arginase II. Also: in the data most compounds retested in dose-response had high values. The assay is classed as functional. To be noted: 33.3 µM.

Assay [7] concerns the target T3, Proteasome subunit beta (Trypanosoma cruzi) (UniProt O96673).
T3 sequence (whole entry): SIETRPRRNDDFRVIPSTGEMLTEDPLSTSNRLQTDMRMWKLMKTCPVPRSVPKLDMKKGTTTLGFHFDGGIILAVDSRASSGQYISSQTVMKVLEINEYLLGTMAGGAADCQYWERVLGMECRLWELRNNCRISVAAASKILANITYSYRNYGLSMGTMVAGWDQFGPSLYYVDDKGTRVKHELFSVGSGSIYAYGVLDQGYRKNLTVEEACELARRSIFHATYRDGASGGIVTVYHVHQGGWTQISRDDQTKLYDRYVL
The assay can be described thus: Trypanosoma cruzi proteasome chymotrypsin-like activity (TcProtChymo) assay. Also: in the data most compounds retested in dose-response had high values. The assay is classed as functional. The following applies: 9.37 µM.

The species named for assay [8] is Homo sapiens. Description: To identify inhibition of the IFN signalling (Jak-Stat) pathway via expression of an eGFP reporter gene under the control of an IFN-stimulated response element (ISRE) containing MxA promoter. To be noted: 30 µM. In kind it is functional. In general terms: A reporter such as luciferase makes a cellular process visible.
For assay [9], the target named is T4, Tyrosyl-tRNA synthetase, putative (Trypanosoma cruzi (strain CL Brener)) (UniProt Q4DSP6).
T4 sequence (whole entry): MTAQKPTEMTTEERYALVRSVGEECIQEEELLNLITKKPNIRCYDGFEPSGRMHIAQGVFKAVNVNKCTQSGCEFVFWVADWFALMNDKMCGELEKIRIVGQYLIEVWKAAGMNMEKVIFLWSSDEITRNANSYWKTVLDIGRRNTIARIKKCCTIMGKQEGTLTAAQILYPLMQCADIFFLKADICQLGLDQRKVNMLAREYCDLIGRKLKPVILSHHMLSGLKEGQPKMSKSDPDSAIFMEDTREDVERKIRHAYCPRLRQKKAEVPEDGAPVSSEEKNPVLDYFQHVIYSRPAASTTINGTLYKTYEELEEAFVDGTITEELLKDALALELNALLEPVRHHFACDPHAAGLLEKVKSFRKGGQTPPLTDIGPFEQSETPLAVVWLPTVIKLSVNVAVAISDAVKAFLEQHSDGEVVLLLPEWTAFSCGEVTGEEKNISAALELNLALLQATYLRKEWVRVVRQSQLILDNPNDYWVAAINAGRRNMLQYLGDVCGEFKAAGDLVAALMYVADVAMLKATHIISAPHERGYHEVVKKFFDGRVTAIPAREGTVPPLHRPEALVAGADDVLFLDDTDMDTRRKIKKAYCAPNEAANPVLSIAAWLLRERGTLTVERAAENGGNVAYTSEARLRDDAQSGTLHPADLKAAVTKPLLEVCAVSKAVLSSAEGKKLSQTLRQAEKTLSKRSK
The assay can be described thus: Trypanosoma cruzi tyrosyl tRNA synthetase (TcYRS) _High Tyrosine SOP. Also: in the data most compounds retested in dose-response had high values. In kind it is functional. The following applies: 30 µM.

The target in assay [10] is T4, Tyrosyl-tRNA synthetase, putative (Trypanosoma cruzi (strain CL Brener)). Description: Trypanosoma cruzi tyrosyl tRNA synthetase (TcYRS) SOP. The assay is classed as functional. To be noted: 30 µM.
The target of assay [11] is Chromo domain-containing protein 1 (Saccharomyces cerevisiae (strain ATCC 204508 / S288c) (Baker's yeast)) (UniProt P32657). The assay can be described thus: ScCHD-1 Enzyme Inhibition Assay. Also: in the data most compounds retested in dose-response had high values. In kind it is functional. The following applies: 30 µM.
Sequence of Chromo domain-containing protein 1 (Saccharomyces cerevisiae (strain ATCC 204508 / S288c) (Baker's yeast)) (P32657 whole entry, the tested form may be a part): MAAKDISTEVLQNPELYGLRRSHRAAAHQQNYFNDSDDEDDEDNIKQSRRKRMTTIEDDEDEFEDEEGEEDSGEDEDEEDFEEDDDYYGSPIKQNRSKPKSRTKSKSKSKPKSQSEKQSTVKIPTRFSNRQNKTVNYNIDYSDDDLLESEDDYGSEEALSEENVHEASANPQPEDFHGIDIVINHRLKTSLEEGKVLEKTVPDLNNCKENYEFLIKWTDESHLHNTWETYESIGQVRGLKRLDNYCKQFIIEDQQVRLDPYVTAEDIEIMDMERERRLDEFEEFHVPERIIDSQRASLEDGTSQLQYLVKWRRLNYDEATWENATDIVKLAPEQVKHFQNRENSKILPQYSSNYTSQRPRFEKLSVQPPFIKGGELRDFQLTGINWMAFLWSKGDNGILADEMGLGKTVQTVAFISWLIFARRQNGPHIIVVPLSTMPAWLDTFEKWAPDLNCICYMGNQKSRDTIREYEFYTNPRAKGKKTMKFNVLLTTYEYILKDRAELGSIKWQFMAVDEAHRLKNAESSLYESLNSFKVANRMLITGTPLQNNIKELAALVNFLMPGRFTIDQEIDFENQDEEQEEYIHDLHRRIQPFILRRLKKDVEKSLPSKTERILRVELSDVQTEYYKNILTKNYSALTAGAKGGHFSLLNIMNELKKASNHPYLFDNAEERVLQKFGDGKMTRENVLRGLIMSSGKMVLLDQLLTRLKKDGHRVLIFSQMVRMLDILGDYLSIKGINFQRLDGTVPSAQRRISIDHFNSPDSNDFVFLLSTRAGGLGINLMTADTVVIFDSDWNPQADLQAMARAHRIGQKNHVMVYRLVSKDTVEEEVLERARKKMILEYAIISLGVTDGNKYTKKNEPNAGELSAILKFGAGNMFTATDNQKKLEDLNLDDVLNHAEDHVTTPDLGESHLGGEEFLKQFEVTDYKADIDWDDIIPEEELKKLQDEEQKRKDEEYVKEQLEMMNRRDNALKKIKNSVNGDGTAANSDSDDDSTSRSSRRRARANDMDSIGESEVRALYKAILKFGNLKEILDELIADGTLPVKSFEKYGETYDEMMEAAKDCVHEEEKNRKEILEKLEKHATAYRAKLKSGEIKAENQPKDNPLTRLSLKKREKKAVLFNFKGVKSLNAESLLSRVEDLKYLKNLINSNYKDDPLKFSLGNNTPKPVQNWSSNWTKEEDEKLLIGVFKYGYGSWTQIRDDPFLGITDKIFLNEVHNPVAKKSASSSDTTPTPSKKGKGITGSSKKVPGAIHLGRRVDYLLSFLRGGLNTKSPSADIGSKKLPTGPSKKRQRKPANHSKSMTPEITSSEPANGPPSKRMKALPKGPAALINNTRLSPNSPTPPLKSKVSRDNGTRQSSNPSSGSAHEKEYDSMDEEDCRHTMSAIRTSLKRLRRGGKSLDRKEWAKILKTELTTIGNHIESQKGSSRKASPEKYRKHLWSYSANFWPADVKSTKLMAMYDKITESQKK

Sequence of Sialic acid-binding Ig-like lectin 9 (Homo sapiens) (Q9Y336 whole entry): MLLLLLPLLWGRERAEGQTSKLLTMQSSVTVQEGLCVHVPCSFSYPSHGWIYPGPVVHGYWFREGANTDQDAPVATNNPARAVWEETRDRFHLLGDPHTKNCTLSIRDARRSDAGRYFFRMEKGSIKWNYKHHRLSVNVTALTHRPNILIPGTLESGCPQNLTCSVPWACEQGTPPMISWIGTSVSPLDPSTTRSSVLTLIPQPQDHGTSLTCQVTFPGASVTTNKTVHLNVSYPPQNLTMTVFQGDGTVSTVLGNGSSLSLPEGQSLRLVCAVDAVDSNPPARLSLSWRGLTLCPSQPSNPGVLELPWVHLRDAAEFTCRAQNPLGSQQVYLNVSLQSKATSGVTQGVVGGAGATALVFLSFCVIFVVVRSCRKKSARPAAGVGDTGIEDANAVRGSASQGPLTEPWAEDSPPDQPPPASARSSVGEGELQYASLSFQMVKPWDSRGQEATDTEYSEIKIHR
Sequence of Protein translocase subunit SecA (Escherichia coli (strain K12)) (P10408 whole entry): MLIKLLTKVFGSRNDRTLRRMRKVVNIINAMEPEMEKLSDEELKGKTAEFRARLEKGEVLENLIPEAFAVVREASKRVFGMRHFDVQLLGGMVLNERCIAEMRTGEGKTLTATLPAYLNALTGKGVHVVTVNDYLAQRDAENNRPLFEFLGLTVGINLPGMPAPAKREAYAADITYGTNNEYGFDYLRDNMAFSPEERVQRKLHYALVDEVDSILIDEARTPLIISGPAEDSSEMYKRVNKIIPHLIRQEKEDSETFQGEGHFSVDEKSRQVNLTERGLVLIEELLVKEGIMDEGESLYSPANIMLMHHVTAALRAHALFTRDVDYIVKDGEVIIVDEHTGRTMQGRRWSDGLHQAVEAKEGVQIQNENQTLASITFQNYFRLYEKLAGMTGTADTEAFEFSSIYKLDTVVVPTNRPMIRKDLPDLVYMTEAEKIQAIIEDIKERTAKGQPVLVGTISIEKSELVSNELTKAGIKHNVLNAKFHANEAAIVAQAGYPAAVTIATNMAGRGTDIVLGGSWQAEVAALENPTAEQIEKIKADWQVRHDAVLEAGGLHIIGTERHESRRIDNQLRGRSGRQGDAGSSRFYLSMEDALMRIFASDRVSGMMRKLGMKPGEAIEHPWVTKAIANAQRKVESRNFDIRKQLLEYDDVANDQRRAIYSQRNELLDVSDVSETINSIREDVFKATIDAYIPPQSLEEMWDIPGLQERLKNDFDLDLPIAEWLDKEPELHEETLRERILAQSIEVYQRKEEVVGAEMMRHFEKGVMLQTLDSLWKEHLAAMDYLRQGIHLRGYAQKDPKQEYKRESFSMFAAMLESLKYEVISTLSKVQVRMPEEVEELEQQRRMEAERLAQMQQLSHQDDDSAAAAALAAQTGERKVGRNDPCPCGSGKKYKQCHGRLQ

As to `CCc1noc(C(C)N2CCN(c3ccc(C#N)cc3F)CC2)n1` (stereo unspecified), the Percent Effect in assay [1] was -1.97%; in assay [2], 5.26%; in assay [3] it was 2.6%; in assay [4], -3.73%; in assay [5] it was 7.89%; in assay [6], -8.28%. Moreover, the Percent Effect in assay [7] is 21.2%; in assay [8], -24.1%; in assay [9] it was 6.38%; in [10], 13%; in [11], -4.69%.

Take `CCn1cc(CN2CCC(c3nnc(CN(C)C)n3CC)CC2)cn1`: the Percent Effect is 0.381% in assay [1]; 10.4% in assay [2]; 3.2% in [3]; 6.14% in [4]; -4.03% in assay [5]; -1.38% in assay [6]. In addition, the Percent Effect in assay [7] is 14%; in [8], 4.82%; in assay [9] it was 2.15%; in assay [10], 6.17%; in assay [11] it was 0.0159%.

Consider `COc1cc(CNCc2c(C)nn(C)c2N(C)C)ccn1`, for which the Percent Effect in [1] is -2.79%; in assay [2] it was 5.41%; in assay [3], -15.9%; in assay [4] it was 8.34%; in [5], 4.25%; in assay [6], -3.61%. Also, the Percent Effect in [7] was 1.62%; in [8] it was 9.11%; in assay [9], 4.43%; in assay [10], 18.5%; in assay [11], -11.1%.

Turning to `CCn1cc(CN2C[C@@H]3CCCN3C[C@@H]2CCSC)c(C)n1`, the Percent Effect is -1.75% in [1]; 5.33% in assay [2]; 8.44% in assay [3]; 4.09% in assay [4]; -4.53% in assay [5]; 2.1% in assay [6]. The Percent Effect in [7] turned out to be 8.37%; in assay [8] it was 3.9%; in assay [9], 3.19%; in assay [10] it was 6.41%; in assay [11], 0.13%.

`O=C(NCC(O)c1cccs1)c1cccc(Cl)c1` (stereo unspecified): the Percent Effect is -0.149% in [1]; 13.7% in assay [2]; 3.83% in assay [3]; 0.22% in assay [4]; 3.72% in [5]; 7.27% in [6]. Further, the Percent Effect was 25.6% in assay [7]; 13.3% in [8]; 6.45% in assay [9]; 17.5% in [10]; -6.71% in assay [11].

For `CCOC(=O)[C@]12CCCN(Cc3nccs3)C[C@H]1CN(CCN(C)C)C2`, the Percent Effect in assay [1] is -2.1%; in assay [2], 13%; in assay [3], 1.26%; in [4] it was -3.57%; in assay [5], -0.493%; in [6], 7.1%. For the same compound, the Percent Effect was 16.2% in [7]; 8.87% in assay [8]; 2.12% in assay [9]; 8.97% in [10]; -10.9% in [11].

For the compound `O=S(=O)(Nc1cnn(C2CCOCC2)c1)c1ccc2c(c1)CCO2`, the Percent Effect in [1] was -1.97%; in [2], -2.6%; in assay [3] it was -19.5%; in assay [4], 5.92%; in assay [5] it was -0.296%; in [6] it was -9.68%. Moreover, the Percent Effect in assay [7] is 12%; in assay [8], 13%; in assay [9], 1.06%; in [10], -1.28%; in assay [11] it was -7.66%.

Regarding `Cc1nc(C)c(CNC(=O)NC(c2nnc3n2CCC3)C(C)C)s1` (stereo unspecified), the Percent Effect was -6.15% in [1]; 0% in [2]; -0.521% in assay [3]; 1.26% in assay [4]; -4.1% in assay [5]; -2.08% in [6]. For the same compound, the Percent Effect in assay [7] was 12.8%; in [8] it was 8.88%; in assay [9], 5.94%; in [10], 11%; in [11] it was -0.921%.

Take `C[C@@H]1CN(C2(C(=O)N3CCCCCC3)Cc3ccccc3C2)C[C@H](C)O1`: the Percent Effect is -2.48% in [1]; 6.94% in assay [2]; -6.6% in [3]; 11% in [4]; 6.51% in assay [5]; 3.97% in assay [6]. Besides, the Percent Effect in assay [7] is -0.702%; in assay [8], -2.77%; in assay [9], 2.1%; in [10], 2.56%; in assay [11], -1.63%.

With `COc1ccccc1CC(=O)N1CCC(NCc2cccnc2)CC1`, the Percent Effect in assay [1] is -3.89%; in [2] it was 16.2%; in assay [3], -2.91%; in assay [4] it was -2.63%; in [5] it was -9.01%; in assay [6], -0.924%. Moreover, the Percent Effect is 7.18% in assay [7]; 3.6% in [8]; 3.96% in assay [9]; 3.66% in [10]; -3.87% in [11].

Consider `CC(C)c1nc2c(n1C)CCN(CC(=O)Nc1nccs1)C2`, for which the Percent Effect in assay [1] is -4.97%; in assay [2], 15.6%; in assay [3], 1.78%; in assay [4] it was -4.17%; in assay [5] it was -0.686%; in assay [6], 3.58%. Further, the Percent Effect in assay [7] was 15.3%; in assay [8] it was -3.14%; in assay [9] it was 9.52%; in assay [10], 21.2%; in [11], -18%.
